# High-throughput results from PubChem.
# HIF-2a inh = HIF-2a reporter inhibitors, primary screen, luminescence, 786-0 RCC cells | 786-0 RCC cells HIF-2a reporter, luciferase luminescence, overnight | inhibition, % at 18.8 µM | 360,000 tested, 0.72% active | AID 624352, 2012;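 active = inhibition of the luminescence signal of 40% or more relative to plate controls, in a single-dose primary screen at 18.75 µM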
# MITF TRPM1 inh = inhibitors of MITF-dependent TRPM1 promoter reporter, primary screen, cell-based, SK-MEL-5, single point, luciferase; SK-MEL-5 TRPM1 promoter luciferase, 24 h; inhibition, % at 12.5 µM; 330,000 tested, 0.83% active;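 active = mean inhibition across replicates of 60% or more, whatever share of single replicates reaches that level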
# CHOP inh = inhibitors of CHOP promoter induction, primary screen, cell-based, unfolded protein response, luciferase reporter | CHO-K1 CHOP-promoter luciferase, tunicamycin-induced, 15-18 h | inhibition, % at 10 µM | 220,000 tested, 3.8% active;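 active = compounds that reduced the stress-induced luciferase reporter signal by more than about 70% of percent inhibition, limit read from the data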;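 note: 0% = tunicamycin plus vehicle and 100% = wells without tunicamycin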
# Peg3 prom inh = Peg3 promoter-driven luciferase inhibitors, primary screen, cell-based, HeLa, luciferase luminescence; HeLa PEG-Prom luciferase reporter, overnight; inhibition, % at 20 µM; 360,000 tested, 1.7% active;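 active = inhibition of at least 50% at 20 µM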
# KKLEB tox = cytotoxicity in KKLEB CF airway cells, primary screen, cytotoxicity control for CF NF-kB inhibitor project, cell-based, uHTS, fluorescence assay plates | KKLEB CF airway cells viability, ATPlite luminescence, overnight; stronger effect = lower value; cells stimulated with P. aeruginosa culture filtrate | activity change (cytotoxicity), % at 5 µM | 360,000 tested, 0.36% active | AID 602141, 2011;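 active = corrected activity change at or below -50% at 5 µM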
# CF NFkB block = inhibitors of PAF-induced NF-kB signaling, primary screen, cell-based, GFP fluorescence, uHTS | KKLEB NF-kB-GFP reporter, GFP fluorescence overnight | inhibition, % at 5 µM | 360,000 tested, 0.86% active | AID 588850, 2011;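 active = at least 50% inhibition at 5 µM, scaled per plate between neutral and stimulator controls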;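 note: PAF is a Pseudomonas aeruginosa culture filtrate used as stimulus; plate controls were PAF-stimulated DMSO wells for no effect and unstimulated DMSO wells for full effect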
# * marks the source's active call; other numbers are inactive results; / = no result shown. This is a sample that favours compounds with a hit; in the whole collection about 4.3% have one here.
SMILES,HIF-2a inh,MITF TRPM1 inh,CHOP inh,Peg3 prom inh,KKLEB tox,CF NFkB block
CCOC(=O)c1c(OCC)[nH]c2ccc(O)cc12,16,12,72*,17,3,19
Cc1ccc(-c2nnc(Nc3ccccc3)o2)cc1,5,6,84*,20,-48,-35
O=C(N=Nc1c(O)n(C2OC(=O)c3ccccc32)c2ccccc12)c1ccc(O)cc1 (stereo unspecified),-27,2,78*,-174,3,-2
Cc1ccc(C(=O)COC(=O)c2nc(Cl)ccc2Cl)cc1,13,5,/,-3,8,-5
CCOC(=O)c1c(NC(=O)Cn2nnc3ccccc32)sc2c1CCC(C)C2 (stereo unspecified),16,8,49,17,-10,12
CC1=CN2C(=N)/C(=C/c3ccc(Sc4ccc(C)cc4)o3)C(=O)N=C2S1,-138,-11,17,-66,-8,6
CC1=C(CC(=O)c2ccc(Cl)cc2)C(=O)c2ccccc2C1=O,-144,27,72*,-259,-31,65*
Cc1ccc2cc3c(NC(=O)C(C)C)nn(C)c3nc2c1,6,-9,78*,8,-4,7
COc1ccc(O)c(C(=O)CC(=O)c2ccccc2C)c1,-183,-50,104*,-162,16,5
CC(C)OCCCNC(=O)CN1C(=O)CSc2ccc(S(=O)(=O)N3CCCCC3)cc21,17,3,/,4,-10,27
Cc1ccc(O)c(N=Nc2ccccc2)n1,-187,-64,-9,-164,-1,1
COc1cc(-c2nc(-c3ccc4c(c3)-c3ccccc3S4(=O)=O)c(-c3ccccc3)[nH]2)cc(OC)c1O,-40,-10,92*,-12,7,16
COCC(=O)N(Cc1cc2ccc(C)c(C)c2n2nnnc12)C1CCCC1,21,-4,25,23,-10,8
CCCCC1CCC(C(=O)N(CCC(C)C)c2c(N)n(CCCC)c(=O)[nH]c2=O)CC1 (stereo unspecified),13,/,/,98*,-1,-4
COc1ccc(-c2nnc(N3CCC(C)CC3)c3ccccc23)cc1,5,5,85*,24,6,5
OCC1OC(n2cnc3c(NCc4ccccc4O)ncnc32)C(O)C1O (stereo unspecified),-25,59,/,71*,-54*,30
Cc1cccc(N2CCN(C(=S)Nc3ccc4nc(N5CCOCC5)cc(C)c4c3)CC2C)c1 (stereo unspecified),-44,3,88*,-13,-4,-7
Cc1ccc2nc3cc([N+](=O)[O-])cc([N+](=O)[O-])c3cc2c1,-130,63*,95*,75*,-39,68*
CSc1ccccc1NC(=O)CN(c1cc(C)cc(C)c1)S(C)(=O)=O,16,7,47,20,-2,7
Cc1nc(SCC(=O)N2c3ccccc3NC(=O)CC2C)c2c(C)c(C)sc2n1 (stereo unspecified),23,20,/,-6,-11,4
COc1ccccc1C(=O)O/N=C(\N)c1ccccc1Cl,-203,-33,24,-234,3,-4
C[C@@H]1CC=C[C@H]2[C@H]1C(=O)N(Cc1ccccc1)[C@H]2c1ccc(F)c(Br)c1,/,/,76*,/,/,/
COc1ccc(OCC(=O)Nc2ccc3c(c2)nc(CCN2CCN(c4ccccn4)CC2)n3C)cc1,-5,/,/,6,25,-27
Clc1ccc(-c2cc(-c3ccccc3)on2)cc1,-271,-86,/,-400,-3,15
Cc1ccc(OCC(=O)Sc2ccc(C)cc2)cc1,13,-11,53,-8,10,-9
CC(=O)O[C@H]1C(=O)[C@@]2(C)C([C@H](OC(=O)c3ccccc3)[C@]3(O)C[C@H](OC(=O)[C@H](O)[C@@H](NC(=O)c4ccccc4)c4ccccc4)C(C)=C1C3(C)C)[C@]1(OC(C)=O)CO[C@@H]1C[C@@H]2O (stereo partly specified),/,/,88*,/,/,/
